# The supplement of paper PMC10338343
# ± gives the standard deviation.
# Key:
# [1] = test system: MILI (PIWIL2) piRISC loaded with L1MC piRNA (26 nt); experiment: pre-steady-state target cleavage rate (min^-1); guide: L1MC piRNA 5'p-UAACUAAAUACUAUGCAAGCUGUAGG; higher = faster piRNA-guided slicing of the target;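 further: 1 nM active piRISC with 0.1 nM target library at 33 °C single turnover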
# In short: (§1)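 Reactions were run for 0–8 or 0–960 min at 33 °C in HEPES–potassium acetate buffer, combining 1 nM active affinity-purified piRISC with one synthetic guide, […] transcribed, DNA-blocked target RNA library and, in some cases, 500 nM GTSF1 partner protein. Sequencing of uncleaved targets followed, with normalisation to depth and to weakly complementary targets. Three trials were pooled, k3 was capped at 0.0001 min^-1, and the pre-steady-state cleavage rate was taken from a burst-and-steady-state fit.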
# [2] = test system: EfPiwi piRISC loaded with L1MC piRNA (26 nt); experiment: pre-steady-state target cleavage rate (min^-1); auxiliary factor: 500 nM Ephydatia muelleri Gtsf1; guide: L1MC piRNA 5'p-UAACUAAAUACUAUGCAAGCUGUAGG; MIWI and MILI are mouse PIWI proteins and EfPiwi is from a freshwater sponge; tags in brackets are library labels; higher = faster piRNA-guided slicing of the target
# In short: as §1
# [3] = auxiliary factor: 500 nM mouse GTSF1
# [4] = auxiliary factor: none (no GTSF1)
sequence,measurement,setting,value
UCCUGGUAGCAGCUUGCAUAGUAUUUAGUUA,pre-steady-state target cleavage rate,[1]; [3],0.286 ± 0.019
same,pre-steady-state target cleavage rate,[1]; [4],0.0162 ± 0.0048
same,pre-steady-state target cleavage rate,[2],0.0746 ± 0.02
UCCUGCAACUGCUUGCAUAGUAUUUAGUUA,pre-steady-state target cleavage rate,[1]; [3],0.322 ± 0.025
same,pre-steady-state target cleavage rate,[1]; [4],0.00581 ± 0.0026
same,pre-steady-state target cleavage rate,[2],0.0198 ± 0.0044
UCCUGGAUGUGGUAGCAUAGUAUUUAGUUA,pre-steady-state target cleavage rate,[1]; [3],0.0258 ± 0.011
same,pre-steady-state target cleavage rate,[1]; [4],0.00767 ± 0.0031
same,pre-steady-state target cleavage rate,[2],0.00356 ± 0.0033
UCCUGGAUGUGCAUGCAUAGUAUUUAGUUA,pre-steady-state target cleavage rate,[1]; [3],0.116 ± 0.011
same,pre-steady-state target cleavage rate,[1]; [4],0.0095 ± 0.0025
same,pre-steady-state target cleavage rate,[2],0.00855 ± 0.0029
UCCUGGUUCAGCUUGCAUAGUAAUUAGUUA,pre-steady-state target cleavage rate,[1]; [3],0.235 ± 0.024
same,pre-steady-state target cleavage rate,[1]; [4],0.00723 ± 0.0031
same,pre-steady-state target cleavage rate,[2],0.0107 ± 0.0037
UCCUGGUACAGUUGCAUAGUAUUUAGUUA,pre-steady-state target cleavage rate,[1]; [3],0.227 ± 0.023
same,pre-steady-state target cleavage rate,[1]; [4],0.0115 ± 0.003
same,pre-steady-state target cleavage rate,[2],0.0124 ± 0.0051
UCCUGGAUCUCGUUGCAUAGUAUUUAGUUA,pre-steady-state target cleavage rate,[1]; [3],0.198 ± 0.019
same,pre-steady-state target cleavage rate,[1]; [4],0.00544 ± 0.0024
same,pre-steady-state target cleavage rate,[2],0.0466 ± 0.011
UCCUGGAUCAGCUUGCAUAGUAUUUGAGUUA,pre-steady-state target cleavage rate,[1]; [3],0.222 ± 0.036
same,pre-steady-state target cleavage rate,[1]; [4],0.00502 ± 0.0022
same,pre-steady-state target cleavage rate,[2],0.00696 ± 0.0028
UCCUGGAUGAGCUGGCAUAGUAUUUAGUUA,pre-steady-state target cleavage rate,[1]; [3],0.185 ± 0.016
same,pre-steady-state target cleavage rate,[1]; [4],0.0101 ± 0.0034
same,pre-steady-state target cleavage rate,[2],0.0103 ± 0.0035
UCCUGCUACAGGUUGCAUAGUAUAUAGUUA,pre-steady-state target cleavage rate,[1]; [3],0.305 ± 0.036
same,pre-steady-state target cleavage rate,[1]; [4],0.00597 ± 0.0027
same,pre-steady-state target cleavage rate,[2],0.005 ± 0.0032
UCCUGGAACAGUUUGCAUAGUAUUUAGUUA,pre-steady-state target cleavage rate,[1]; [3],0.285 ± 0.014
same,pre-steady-state target cleavage rate,[1]; [4],0.00997 ± 0.0019
same,pre-steady-state target cleavage rate,[2],0.0565 ± 0.013
UCCUCCUUACAGCUUGCAUAGUAUUUAGUUA,pre-steady-state target cleavage rate,[1]; [3],0.301 ± 0.014
same,pre-steady-state target cleavage rate,[1]; [4],0.011 ± 0.0028
same,pre-steady-state target cleavage rate,[2],0.117 ± 0.03
UCCUGGAACAGCUUGGCAUAGUAUUUAGUUA,pre-steady-state target cleavage rate,[1]; [3],0.48 ± 0.097
same,pre-steady-state target cleavage rate,[1]; [4],0.00632 ± 0.0027
same,pre-steady-state target cleavage rate,[2],0.0094 ± 0.0031
UCCUCCUACACCAUGCAUAGUAUUUAGUUA,pre-steady-state target cleavage rate,[1]; [3],0.243 ± 0.019
same,pre-steady-state target cleavage rate,[1]; [4],0.00814 ± 0.0024
same,pre-steady-state target cleavage rate,[2],0.145 ± 0.05
UCCUGCUACAGCUUGGAUUGUAUUUAGUUA,pre-steady-state target cleavage rate,[1]; [3],0.0899 ± 0.011
same,pre-steady-state target cleavage rate,[1]; [4],0.00506 ± 0.0023
same,pre-steady-state target cleavage rate,[2],0.00362 ± 0.002
UCCUCCUACAGCUUGCAUAGUAUUUAUGUUA,pre-steady-state target cleavage rate,[1]; [3],0.162 ± 0.023
same,pre-steady-state target cleavage rate,[1]; [4],0.00611 ± 0.0025
same,pre-steady-state target cleavage rate,[2],0.00546 ± 0.0027
UCCUGCUACACGUUGCAUAGUAUUUAGUAA,pre-steady-state target cleavage rate,[1]; [3],0.215 ± 0.028
same,pre-steady-state target cleavage rate,[1]; [4],0.00567 ± 0.0021
same,pre-steady-state target cleavage rate,[2],0.00458 ± 0.0025
UCCUCCUACAGCUUGCAUUGUAUUUAGUAA,pre-steady-state target cleavage rate,[1]; [3],0.182 ± 0.02
same,pre-steady-state target cleavage rate,[1]; [4],0.00398 ± 0.002
same,pre-steady-state target cleavage rate,[2],0.00648 ± 0.0029
UCCUGGAUGAGCUUGGAUAGUAAUUAGUUA,pre-steady-state target cleavage rate,[1]; [3],0.1 ± 0.02
same,pre-steady-state target cleavage rate,[1]; [4],0.00311 ± 0.0026
same,pre-steady-state target cleavage rate,[2],0.00302 ± 0.0021
UCCUGCCACAGCUUGCAUAGUAUUUAGUUA,pre-steady-state target cleavage rate,[1]; [3],0.331 ± 0.025
same,pre-steady-state target cleavage rate,[1]; [4],0.0105 ± 0.003
same,pre-steady-state target cleavage rate,[2],0.0631 ± 0.017
UCCUGCUACAGCUUGCAUAGUAUAAAGUUA,pre-steady-state target cleavage rate,[1]; [3],0.198 ± 0.025
same,pre-steady-state target cleavage rate,[1]; [4],0.00349 ± 0.0022
same,pre-steady-state target cleavage rate,[2],0.00347 ± 0.0022
UCCUGCUUCAGCUUGGAUAGUAUUUAGUUA,pre-steady-state target cleavage rate,[1]; [3],0.268 ± 0.015
same,pre-steady-state target cleavage rate,[1]; [4],0.0068 ± 0.002
same,pre-steady-state target cleavage rate,[2],0.0331 ± 0.007
UCCUGGAACACCUUGCAUAGUAUUUAGUUA,pre-steady-state target cleavage rate,[1]; [3],0.234 ± 0.026
same,pre-steady-state target cleavage rate,[1]; [4],0.00811 ± 0.0025
same,pre-steady-state target cleavage rate,[2],0.0061 ± 0.0032
UCCUCCUACACGUUGCAUAGUAUUUAGUAA,pre-steady-state target cleavage rate,[1]; [3],0.163 ± 0.022
same,pre-steady-state target cleavage rate,[1]; [4],0.00299 ± 0.0029
same,pre-steady-state target cleavage rate,[2],0.00566 ± 0.0027
UCCUGCUACAGGUUGCAUUGUAUUUAGUUA,pre-steady-state target cleavage rate,[1]; [3],0.141 ± 0.019
same,pre-steady-state target cleavage rate,[1]; [4],0.0103 ± 0.0026
same,pre-steady-state target cleavage rate,[2],0.00597 ± 0.0023
